Drawing on PubChem BioAssay AID1578 (Sanford-Burnham Center for Chemical Genomics, 2009), this text covers inhibition for 54 molecules.

SMILES strings stand for the structures. Out of some 290,000 compounds screened, about 3,000 (1%) were called active. This is one part of a sample in which actives are shown more often than they occur. Cut-off read from the data, not from the text of the source: active = inhibition mostly above about 36% (no sharp cut-off); inactive = mostly below about 34%.

The experiment can be described thus: NOD1 signaling inhibitors, primary screen, cell-based, luminescence, uHTS (AID 1578).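 Note: HEK-293T reporter cells stimulated with the NOD1 agonist gamma-tri-DAP.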 As to conditions: NOD1-driven NF-kB luciferase reporter cells, at 4 µM, stronger effect = higher value.
`COc1cccc(C(=O)C2CN(C)CC2c2ccc(Cl)cc2)c1` (centres undefined): the inhibition was -33.4% (inactive).
In the case of `COC(=O)c1ccccc1NC(=O)N1C[C@@H]2C[C@@H](C1)c1cccc(=O)n1C2`, the inhibition is -15.8% (inactive).
On to `Cc1c(N)c(C)c([N+](=O)[O-])c(C)c1[N+](=O)[O-]`, for which the inhibition is 69.5% (active).
With `Cc1ccc(C)c(NP(=O)(Oc2ccccc2)Oc2ccccc2)c1`, the inhibition was 48.1% (active).
Then `Cc1cc(C=C2C(=O)NC(=O)NC2=O)c(C)n1-c1ccc2c(c1)OCO2`, with 55.3% (inactive).
Consider `Fc1cccc(CN2CCN(c3ccc(Cl)cc3)CC2)c1`, for which the inhibition was -10.4% (inactive).
Regarding `Cc1cccc(C)c1NC(=O)c1cccn(Cc2ccc3c(c2)OC(F)(F)O3)c1=O`, the inhibition was 21.8% (inactive).
As for `CC(=NCCCN1CCOCC1)c1c(O)n(-c2ccccc2C)c(=O)[nH]c1=O`, the inhibition is -51.5% (inactive).
Turning to `O=[N+]([O-])c1ccc(NCc2ccc(Cl)cc2)c2ccncc12`, the inhibition was 37% (active).
Consider `CCOc1ccc(C2(C#N)CC[N+](C)(C)CC2)cc1`, for which the inhibition is -0.5% (inactive).
The same measure for `O=C(Nc1ccc(C(F)(F)F)cc1)c1cccn(Cc2ccc3c(c2)OC(F)(F)O3)c1=O`: 59.7% (active); for `COc1cc(C(=O)N/N=C/C23CC[C@@H](O)CC2(O)CC[C@@H]2[C@@H]3CCC3(C)C(C4=CC(=O)OC4)CCC23O)ccc1O` (some centres undefined): -5.4% (inactive); for `Clc1cccc(Cl)c1C1N2CCCN12` (centres undefined): 8.1% (inactive).
The same measure for `C[C@H]1O[C@@H](OC2CC[C@]3(C=O)[C@H]4CC[C@]5(C)[C@@H](C6=CC(=O)OC6)CC[C@]5(O)[C@@H]4CC[C@]3(O)C2)CC2OC(C)(C)OC21` (some centres undefined): 89.2% (active); for `CC1CCC(C(C)C)C(OC(=O)Cn2c(COc3ccccc3)[n+](C)c3ccccc32)C1` (centres undefined): -12.8% (inactive); for `C[C@H]1O[C@@H](O[C@H]2[C@@H](O)C[C@H](O[C@H]3[C@@H](O)C[C@H](O[C@H]4CC[C@@]5(C)[C@H](CC[C@@H]6[C@@H]5CC[C@]5(C)[C@@H](C7=CC(=O)OC7)CC[C@]65O)C4)O[C@@H]3C)O[C@@H]2C)C[C@H](O)[C@@H]1O`: 105% (active).
As to `CCOP(=O)(OCC)c1cc(C)c(O)c(C(C)(C)C)c1`, the inhibition was -1.1% (inactive).
With `COc1ccc(CC(=O)N2C[C@H]3C[C@@H](C2)c2cccc(=O)n2C3)cc1`, the inhibition is 24.2% (inactive).
`O=[N+]([O-])c1ccccc1CNCCc1c[nH]c2ccccc12`: the inhibition is -15.3% (inactive).
For the molecule `O=c1cccc2n1CC1CC2CN(Cc2c(Cl)cccc2Cl)C1` (centres undefined), the inhibition is 14% (inactive).
For `CC(C)c1oc(=O)cc2c1[C@@H](O)[C@H]1OC(=O)[C@@]3(C)C[C@@H](O)[C@@H](O)[C@@]2(C)C13` (some centres undefined), the inhibition is 96.2% (active).
With `CN1CCC2(O)OCCCC2C1` (centres undefined), the inhibition was 4.3% (inactive).
As to `CCOc1ccccc1Oc1coc2cc(OC(=O)N(C)C)ccc2c1=O`, the inhibition was 0.4% (inactive).
The same measure for `Cn1cnnc1Sc1cc(N2CCNCC2)ccc1[N+](=O)[O-]`: -17.2% (inactive); for `COc1ccc(CCC(=O)N2C[C@H]3C[C@@H](C2)c2cccc(=O)n2C3)cc1`: 53.1% (active).
As to `CCOC(=O)c1[nH]ncc1CN1CCCC(C(=O)c2cccc(Cl)c2)C1` (centres undefined), the inhibition was -5.2% (inactive).
For the molecule `Cc1cccn2c(NCC3CCCO3)c(C(C)C)nc12` (centres undefined), the inhibition is 2.9% (inactive).
The same measure for `COc1ccccc1NC(=O)N1C[C@@H]2C[C@@H](C1)c1cccc(=O)n1C2`: -34.3% (inactive); for `O=C(CN1CCCC1)Nc1ccc(Cl)cc1C(=O)c1ccccc1`: -5.6% (inactive); for `Cc1c(N=Nc2c(O)n(-c3ccc(Br)cc3)c(=O)[nH]c2=O)c(=O)n(-c2ccccc2)n1C`: -1.1% (inactive).
Consider `Cc1cccnc1-n1c(-c2ccco2)nc2ccccc2c1=O`, for which the inhibition is -8.5% (inactive).
Regarding `CCCCCn1c(=O)c(C(=O)Nc2ccccn2)c(O)c2ccccc21`, the inhibition was -4.7% (inactive).
As for `Cn1c(O)c(C=Nc2ccccc2-c2ccccc2)c(=O)n(C)c1=O`, the inhibition was -12.2% (inactive).
The same measure for `CC1CCC(C(C)C)C(OP(N)(=O)c2ccccc2)C1` (centres undefined): 12.7% (inactive).
With `O=P(Nc1ccccc1)(Nc1ccccc1)Oc1ccccc1`, the inhibition is -0.3% (inactive).
In the case of `O=C(CCc1ccc(O)cc1)N1C[C@H]2C[C@@H](C1)c1cccc(=O)n1C2`, the inhibition is 9.1% (inactive).
The same measure for `O=C(/C=C/c1ccccc1)NCCc1cnc[nH]1`: 32.6% (active).
As for `COc1ccc(CNCCc2c(C)[nH]c3ccc(OC(F)(F)F)cc23)c(OC)c1`, the inhibition was 5.5% (inactive).
Take `CN1CCC(c2c[nH]c3ccccc23)C1` (centres undefined): the inhibition is 34.9% (active).
Turning to `Cc1cccc(NP(=O)(Oc2ccccc2)Oc2ccccc2)c1C`, the inhibition was -22.3% (inactive).
The same measure for `COc1ccc(C(=O)N/N=C/C23CC[C@@H](O)CC2(O)CC[C@@H]2[C@@H]3CCC3(C)C(C4=CC(=O)OC4)CCC23O)cc1` (some centres undefined): 12.5% (inactive).
As for `Cc1csc(=N)n1Cc1ccccc1`, the inhibition is -19.9% (inactive).
Turning to `CC(C)Oc1ccc(CCN)cc1Cl`, the inhibition is -19.6% (inactive).
The same measure for `COc1ccc(OC)c(NP(=O)(Oc2ccccc2)Oc2ccccc2)c1`: -6.6% (inactive); for `Cc1nn(Cc2ccccc2Cl)c(Cl)c1C(=O)OCC(=O)NCc1ccco1`: 2.8% (inactive).
On to `CC(=O)N1N=C2C3CCN(CC3)C2C1c1ccc(C)cc1` (centres undefined), for which the inhibition was -23.8% (inactive).
Regarding `Cc1ccc(-n2c(O)c(/C=N/N3CCCCCC3)c(=O)[nH]c2=O)cc1C`, the inhibition is 1.1% (inactive).
In the case of `OC(CN1CCC(c2c[nH]c3ccccc23)CC1)C(F)(F)F` (centres undefined), the inhibition is 1.1% (inactive).
For the molecule `O=c1[nH]c(=S)n(C2CC2)c(O)c1C=NCC1CCCO1` (centres undefined), the inhibition is -13.4% (inactive).
Turning to `COc1cc2c(cc1OC)[C@@H]1C(=O)c3ccc4c(c3O[C@@H]1CO2)C[C@H](C(C)C)O4`, the inhibition is 58.9% (active).
For the molecule `O=C(Nc1ccccc1)c1cccn(Cc2ccccc2)c1=O`, the inhibition was 23% (inactive).
`CCOc1ccc(-n2c(O)c(N=Nc3ccc([N+](=O)[O-])cc3)c(=O)[nH]c2=O)cc1`: the inhibition is -17.8% (inactive).
As to `CN(C)c1ccc(C(=O)N/N=C/C23CC[C@@H](O)CC2(O)CC[C@@H]2[C@@H]3CCC3(C)C(C4=CC(=O)OC4)CCC23O)cc1` (some centres undefined), the inhibition was 45% (active).
As for `COc1cccc(Oc2coc3cc(OC(=O)N(C)C)ccc3c2=O)c1`, the inhibition was 6.2% (inactive).
